This passage reports Potency results from PubChem BioAssay AID1479 (National Center for Advancing Translational Sciences (NCATS), 2009).

About 820 (0.29%) of roughly 280,000 compounds were called active. Entries that show only a call come without a potency. Another 1% or so got no clear call; they are omitted. Calls follow the shape of the dose curve; as a rule, active = well fitted curve in either direction with a large enough effect; inconclusive = small, poorly fitted or top-dose-only effect; inactive = flat fitted curve, though single readings scatter. Only a selection was taken, and actives are over-represented in it overall.
Potency is read from the fitted curve at half-maximal effect; tags tell the direction and shape of the fitted curve or compound fluorescence and quenching.

A short description of this assay: Total Fluorescence Counterscreen for Inhibitors of the Interaction of Thyroid Hormone Receptor and Steroid Receptor Coregulator 2. The following applies: TRb/SRC2 Texas Red total fluorescence interference; series mostly up to 106 µM. The text has this:
NIH Molecular Libraries Probe Production Network [MLPCN]
NIH Chemical Genomics Center [NCGC]
Assay Provider: R. Kip Guy, St. Jude Children's Research Hospital
Thyroid receptor (TR) regulates many homeostatic processes including basal metabolism, cardiovascular function, body weight, and lipid trafficking. TR modulators are potential therapeutics for obesity and hyperlipidemias but current thyroid analogs have undesirable side effects, particularly cardiac stimulation. To identify inhibitors that specifically prevent the interaction of TR with the steroid receptor […] 2 (SRC2), a fluorescence polarization assay was screened. This assay detects interaction of the ligand-binding domain of human TRb with a Texas Red labeled SRC2 peptide, corresponding to a 20 amino acid region of the nuclear receptor interaction domain (Arnold et al., 2006). Total fluorescence (555 nm excitation and 632 nm emission) was measured to identify potential fluorescent and light absorbing compounds. Such compounds may be artifacts that interfere with the fluorescence polarization assay.
Arnold, L. A.; Estebanez-Perpina, E.; Togashi, M.; Shelat, A.; Ocasio, C. A.; McReynolds, A. C.; Nguyen, P.; Baxter, J. D.; Fletterick, R. J.; Webb, P.; Guy, R. K. A high-throughput screening method to identify small molecule inhibitors of thyroid hormone receptor coactivator binding. Sci STKE 2006, p 13.
NCGC Assay Protocol Summary:
For screening, 5 uL/well 0.6 uM TRb and 20 nM SRC2 Texas Red in protein buffer (20mM Tris hydrochloride, 100mM NaCl, 10% glycerol, 1mM EDTA, 0.01% NP-40, 1mM DTT, 1uM T3 and 5% DMSO) was dispensed into black solid 1536-well plates (Grenier) using a solenoid-based dispenser. Following transfer of 23 nL compound or DMSO vehicle by a pin tool, the plates were centrifuged 15 s at 1000 RPM and incubated 5 hr at ambient temperature. The plates were read by an Envision (Perkin Elmer) to detect fluorescence polarization of SRC2 Texas Red (555 nm excitation and 632 nm emission). Data were normalized to unbound (all components except TRb) and bound SRC2 Texas Red controls. Total fluorescence (TF) was calculated as follows: TF = S + 2P where S and P are fluorescence readings in the parallel and perpendicular channels, respectively.
Keywords: NIH Roadmap, MLPCN, MLI, MLSMR, qHTS, NCGC, qHTS, thyroid hormone receptor, steroid receptor coactivator, fluorescence polarization
With `COc1cc(NC(=O)c2cc(C3CC3)nc3c2c(C)nn3-c2ccccc2)cc(OC)c1`, the Potency entry was “inactive”.

On to `CCOc1cc(NC(=S)NCCCOC)c(OCC)cc1NC(=O)c1ccco1`, for which the Potency is 7940 µM [quencher] (active).

`COC(=O)c1ccc(NC(=O)CCc2c(C)nc3c(c(C)nn3-c3ccc(C)cc3)c2C)cc1`: the Potency entry is “inactive”.

On to `COc1cccc(CN2C(=O)CCC2(C)C(=O)NC2CCCCCC2)c1` (centres undefined), for which the Potency result was “inactive”.

As to `CCOC(=O)c1cccc(NC(=O)c2cc(S(=O)(=O)N3CCCC(C)C3)cn2C)c1` (centres undefined), the Potency result is “inactive”.

With `COc1cccc(CNC(=O)c2ccc3c(c2)N(Cc2ccc(C(F)(F)F)cc2)C(=O)c2ccccc2S3)c1OC`, the Potency was 31.6 µM [quencher] (active).

As for `Cc1ccc(Cn2c(CNC(=O)Cc3cccc(C)c3)nc3cccnc32)cc1`, the Potency result was “inactive”.

Consider `CN(C)S(=O)(=O)c1cccc(NC(=S)NCc2ccc3c(c2)OCO3)c1`, for which the Potency entry was “inactive”.

With `Cc1ccc(-n2nc(C)c3c(C)cc(=O)n(CC(=O)Nc4ccc(C(C)C)cc4)c32)cc1`, the Potency entry was “inactive”.

For the compound `COc1ccccc1N1CCN(c2ncnc3onc(-c4ccc(F)cc4)c23)CC1`, the Potency result was “inactive”.

As for `Cc1ccccc1C(=O)N(Cc1ccc(N(C)C)cc1)CC1CCCO1` (centres undefined), the Potency entry was “inactive”.

On to `CC(C)CC(=O)NCC(c1ccc2c(c1)OCO2)N1CCN(c2ccc(F)cc2)CC1` (centres undefined), for which the Potency result is “inactive”.

Regarding `Cc1ccccc1C(=O)Nc1nnc(S(=O)(=O)N(C)c2ccc(Cl)cc2)s1`, the Potency was 31.6 µM [quencher] (active).

With `CC(C)(C)c1ccc(NC(=O)NCc2ccco2)cc1`, the Potency result was “inactive”.

For the compound `O=C(Nc1cc(C(F)(F)F)ccc1Cl)c1ccc2c(c1)CCN2S(=O)(=O)c1ccccc1`, the Potency result is “inactive”.

Regarding `CC1CCN(S(=O)(=O)c2ccc3c(c2)N(CC(=O)NCc2ccccc2Cl)C(=O)CO3)CC1`, the Potency result was “inactive”.

In the case of `CCc1ccccc1N1C(=O)CN(S(=O)(=O)CC)CC1(C)C(=O)NC1CCCCC1` (centres undefined), the Potency is 17.8 µM [quencher] (active).

Consider `CCN(CC)S(=O)(=O)c1ccc2c(c1)nc(CN(C)C(=O)Nc1ccc(Cl)cc1)n2C`, for which the Potency result is “inactive”.

`N#C/C(=C/c1ccc(N2CCCCC2)o1)C(=O)NCCc1c[nH]c2ccccc12`: the Potency result was “inactive”.

Consider `CCn1cc(C(=O)N2CCN(c3cc(Cl)ccc3C)CC2)c(=O)c2cc(S(=O)(=O)N3CCCC3)ccc21`, for which the Potency entry is “inactive”.

Turning to `CCOC(=O)c1ccc(NC(=O)c2csc3c2CCCCC3)cc1`, the Potency result is “inactive”.

Turning to `CCn1c(=O)c(=O)n(CC)c2cc(N3CCCCC3)c(NC(=O)c3ccc(Cl)cc3)cc21`, the Potency entry is “inactive”.

`Cn1c(=O)[nH]c(=O)c2c1nc(NCCc1ccccc1)n2Cc1ccc(F)cc1`: the Potency entry was “inactive”.

Turning to `Cc1nc2nc(SCC(=O)NC3CCC(C)CC3)nn2c(C)c1Cc1ccccc1Cl` (centres undefined), the Potency entry is “inactive”.

Regarding `O=C(Nc1ccc2nccnc2c1)c1ccco1`, the Potency result is “inactive”.

Consider `CCN(c1ccc(Cl)cc1)S(=O)(=O)c1nnc(NC(=O)c2ccco2)s1`, for which the Potency result is “inactive”.

In the case of `CCC(=O)N1N=C(c2ccc(OC)cc2)CC1c1cn(-c2ccccc2)nc1-c1cccs1` (centres undefined), the Potency result is “inactive”.

For the compound `O=C(Nc1ccon1)c1sc2ccccc2c1Cl`, the Potency entry is “inactive”.

Consider `COCCNC(=O)Nc1ccc2nc(-c3ccco3)c(-c3ccco3)nc2c1`, for which the Potency was 28.2 µM [quencher] (active).
